An excerpt weighted towards active compounds, which were near 4% of everything screened.
tim23-1 inh = growth inhibitors of tim23-1 mutant yeast; S. cerevisiae tim23-1 growth, BacTiter-Glo luminescence, 24 h; inhibition, % at 20 µM; hit rate 1.3% among 330,000; AID 463212;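 active = growth inhibition of the mutant yeast at or above 50%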;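 also: temperature-sensitive mutant grown at 25 °C; plate controls were DMSO-treated mutant yeast for no effect and medium wells lacking yeast for full effect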
tim10-1 inh = growth inhibitors of tim10-1 mutant yeast; S. cerevisiae tim10-1 ts strain growth, BacTiter-Glo, 24 h; inhibition, % at 20 µM; hit rate 2.2% among 330,000;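 active = inhibition of at least 40%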;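 also: mutant grown at 25 °C; 0% = DMSO wells with yeast and 100% = wells holding no yeast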
NALP1 yeast inh = inhibitors of NALP1 inflammasome in yeast; S. cerevisiae NALP1/ASC/caspase-1 growth, X-gal OD620, 72 h; AID 2071; hit rate 0.61% among 280,000; inhibition, % at 10 µM; in the data active = inhibition mostly above about 24%, no sharp cut-off; inactive = mostly below about 32%
TIM10 inh = TIM10 yeast growth inhibition; S. cerevisiae TIM10 strain growth, BacTiter-Glo luminescence, 24 h; hit rate 1.4% among 330,000; inhibition, % at 10 µM; AID 463195;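 active = inhibition of 40% or more at the single tested concentration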;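 also: wild-type TIM10 isogenic control strain grown at permissive 25 °C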
NLRP3 yeast inh = inhibitors of NALP3 inflammasome in yeast; inhibition, % at 10 µM; hit rate 0.39% among 330,000; Yeast reconstituted NLRP3/ASC/caspase-1, beta-gal luminescence, 24 h;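 active = inhibition of 50% or more; inactive = inhibition below 50%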;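 also: plate controls were induced DMSO wells for no effect and uninduced yeast grown without galactose for full effect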
tim10-1 confirm = tim10-1 yeast growth inhibition, confirmed; shares compounds with tim10-1 inh; S. cerevisiae tim10-1 ts strain growth, BacTiter-Glo, 24 h; inhibition, % at 20 µM; hit rate 56% among 7,400;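 active = inhibition of yeast growth at or above a set limit in either of two repeat tests at 20 µM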;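 also: tim10-1 mutant grown at permissive 25 °C to find synthetic lethal compounds; 0% = DMSO yeast wells and 100% = medium wells without yeast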
Active calls of the source: *.

For O=C(/C=C/c1cccc([N+](=O)[O-])c1)NCCSCc1ccc(Cl)cc1 the results were tim23-1 inh 28, tim10-1 inh 45*, NALP1 yeast inh 32, TIM10 inh 25, NLRP3 yeast inh 12 and tim10-1 confirm 22.
`CCOC(=O)c1cnc(Nc2nc3ccccc3o2)nc1CSc1nnc(C)s1` gave tim23-1 inh 11, tim10-1 inh 50*, TIM10 inh 10, NLRP3 yeast inh 9 and tim10-1 confirm 16.
For Nc1ccccc1-c1nnc(-c2ccc(-c3ccccc3)cc2)o1 the results were tim23-1 inh 22, tim10-1 inh 47*, NALP1 yeast inh 16, TIM10 inh 31, NLRP3 yeast inh 4 and tim10-1 confirm 18.
For O=C(COC(=O)COc1cccc(Br)c1)Nc1ccc(F)cc1F the results were tim23-1 inh 12, tim10-1 inh 0, TIM10 inh -9 and NLRP3 yeast inh 5.
Cc1cccc(N/N=C/c2ccccc2O)c1 was read as tim23-1 inh 21, tim10-1 inh -1, NALP1 yeast inh 34, TIM10 inh 18 and NLRP3 yeast inh 19.
For Cc1cccc2c1-c1sc(C(=O)N3CCCCC3)cc1CO2 the results were tim23-1 inh 16, tim10-1 inh 18, NALP1 yeast inh 6, TIM10 inh 3 and NLRP3 yeast inh 28.
Screening N#CC(C(=O)Nc1ccc(Cl)c(Cl)c1)=C1Nc2ccccc2N1 returned tim23-1 inh -10, tim10-1 inh 45*, NALP1 yeast inh 12, TIM10 inh 7, NLRP3 yeast inh 13 and tim10-1 confirm 19.
For Cc1ccc2nc(NC(=O)C3CCCN(S(=O)(=O)c4cccc5nsnc45)C3)sc2c1 (centres undefined) the results were tim23-1 inh 26, tim10-1 inh 41*, NALP1 yeast inh 10, TIM10 inh 32, NLRP3 yeast inh 20 and tim10-1 confirm 20.
Cc1ccc(C)c(-c2nc3ccc(N)cc3[nH]2)c1 was read as tim23-1 inh 0, tim10-1 inh -7, NALP1 yeast inh -2, TIM10 inh 21 and NLRP3 yeast inh -2.
For O=C1/C(=C/c2cccnc2)SC(=S)N1N1CCOCC1 the results were tim23-1 inh 47, tim10-1 inh 52*, TIM10 inh 29, NLRP3 yeast inh 27 and tim10-1 confirm 40*.
Screening Cc1ccc(-c2cc(-c3ccccc3)nc(N/N=C/c3cccnc3)n2)cc1 returned tim23-1 inh 16, tim10-1 inh 44*, TIM10 inh 16, NLRP3 yeast inh 21 and tim10-1 confirm 25.
Nc1nonc1-n1nnc(C(=O)c2ccccc2)c1-c1ccccc1 was read as tim23-1 inh 35, tim10-1 inh 41*, NALP1 yeast inh 3, TIM10 inh 3, NLRP3 yeast inh 10 and tim10-1 confirm 11.
Screening Cc1ccccc1-c1nc(CS(=O)CC(=O)NCCc2ccc(Cl)cc2)c(C)o1 (centres undefined) returned tim23-1 inh 26, tim10-1 inh 44*, NALP1 yeast inh 6, TIM10 inh 7, NLRP3 yeast inh 8 and tim10-1 confirm -7.
`Cc1ccc2c3c(cccc13)-c1ccccc1C2=O` gave tim23-1 inh 17, tim10-1 inh 4, NALP1 yeast inh 38, TIM10 inh 15 and NLRP3 yeast inh 2.
`CCOC(=O)c1c(C)[nH]c(C)c1C(=O)COC(=O)c1cc2ccccc2cc1O` gave tim23-1 inh 21, tim10-1 inh 47*, NALP1 yeast inh 46, TIM10 inh 18, NLRP3 yeast inh 23 and tim10-1 confirm 18.
Cc1cc(/C=C2\SC(=S)N(C)C2=O)c(C)n1-c1ccccc1O was read as tim23-1 inh -10, tim10-1 inh -6, TIM10 inh 22 and NLRP3 yeast inh 27.
For CC(=O)c1sc(NC(=O)c2c(F)cccc2F)nc1-c1ccccc1 the results were tim23-1 inh 31, tim10-1 inh 52*, NALP1 yeast inh -1, TIM10 inh 27, NLRP3 yeast inh 18 and tim10-1 confirm 26.
For O=C(Nc1nnc(C2=COCCO2)o1)c1ccc([N+](=O)[O-])cc1 the results were tim23-1 inh 22, tim10-1 inh 46*, NALP1 yeast inh -2, TIM10 inh 10, NLRP3 yeast inh 10 and tim10-1 confirm 35*.
Screening C/C(=N\N1CCN(C2c3ccccc3-c3ccccc32)CC1)c1ccco1 returned tim23-1 inh 19, tim10-1 inh 41*, NALP1 yeast inh 19, TIM10 inh 2, NLRP3 yeast inh 16 and tim10-1 confirm 15.
For O=C(CSc1nnnn1-c1ccccc1)N1CCCc2ccccc21 the results were tim23-1 inh 32, tim10-1 inh 43*, NALP1 yeast inh -2, TIM10 inh 22, NLRP3 yeast inh 20 and tim10-1 confirm 17.
`O=C(Nc1ccc(C(F)(F)F)cc1)C1CCN(c2cnccn2)CC1` gave tim23-1 inh 28, tim10-1 inh 41*, NALP1 yeast inh 18, TIM10 inh 10, NLRP3 yeast inh 13 and tim10-1 confirm 2.
`CCn1c(-c2cccnc2Cl)nc2cc(Cl)c(Cl)cc21` gave tim23-1 inh 28, tim10-1 inh 23, NALP1 yeast inh 37, TIM10 inh -5 and NLRP3 yeast inh 12.
`CCOC(=O)c1ccc(NC(=O)c2cc3ccccc3o2)cc1` gave tim23-1 inh 17, tim10-1 inh 4, NALP1 yeast inh 10, TIM10 inh 19 and NLRP3 yeast inh 19.
Screening C/C(=N\Nc1nc(C)c(C)s1)c1ccc([N+](=O)[O-])cc1 returned tim23-1 inh -5, tim10-1 inh 9, NALP1 yeast inh 14, TIM10 inh 9 and NLRP3 yeast inh 18.
For CSCCC(NC(=O)c1ccco1)C(=O)N1CC(C)OC(C)C1 (centres undefined) the results were tim23-1 inh -1, tim10-1 inh -14, TIM10 inh -3 and NLRP3 yeast inh 13.
`C=CCc1cccc(/C=N/NC(=O)CNc2ccccc2)c1O` gave tim23-1 inh 11, tim10-1 inh 24, NALP1 yeast inh 26, TIM10 inh 5 and NLRP3 yeast inh 16.
N#CCCn1cc(C(=O)Nc2ccc([N+](=O)[O-])cc2)c(-c2cccs2)n1 was read as tim23-1 inh 34, tim10-1 inh 33, NALP1 yeast inh 22, TIM10 inh 10 and NLRP3 yeast inh 25.
For CCOc1cc(/C=N/Nc2ccccc2Cl)ccc1OCC(=O)O the results were NALP1 yeast inh 12.
`COc1ccc(N(C)S(=O)(=O)c2cccc(C(=O)Nc3nc4ccccc4[nH]3)c2)cc1` gave tim23-1 inh 35, tim10-1 inh 41*, NALP1 yeast inh 12, TIM10 inh 38, NLRP3 yeast inh 10 and tim10-1 confirm 27.
Screening CC1CN(CCc2ccccc2)c2nc3c(c(=O)n(CC(N)=O)c(=O)n3C)n2C1 (centres undefined) returned tim23-1 inh -16, tim10-1 inh -7, NALP1 yeast inh -1, TIM10 inh -2 and NLRP3 yeast inh 22.
